About 83,000 compounds went through this panel and 20% of them were active in at least one assay; those are over-represented in the sample as a whole.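 48-hour exposure, single concentration, 96-well plates; percent growth endpoint where 0 means no net growth. Active: below 10.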 Values without a mark were called inactive. Calls of active or inactive are those of the source.
Experiments:
Assay in all cases: NCI-60 one-dose screen, 48 h (100 = growth as untreated, 0 = no growth, -100 = all killed)
786-0 renal = conditions: 10 µM unless noted
DU-145 prostate = conditions: 10 µM unless noted
MDA-MB-231 breast = conditions: 10 µM unless noted
SF-268 CNS = conditions: 10 µM unless noted
SF-539 CNS = conditions: 10 µM unless noted
UACC-257 melanoma = conditions: 10 µM unless noted
HCT-15 colon = conditions: 10 µM
SNB-19 CNS = conditions: 10 µM unless noted
PC-3 prostate = conditions: 10 µM unless noted
UACC-62 melanoma = conditions: 10 µM unless noted
LOX IMVI melanoma = conditions: 10 µM unless noted
SK-MEL-28 melanoma = conditions: 10 µM unless noted
SN12C renal = conditions: 10 µM unless noted
MOLT-4 leukemia = conditions: 10 µM
OVCAR-8 ovarian = conditions: 10 µM unless noted
OVCAR-3 ovarian = conditions: 10 µM unless noted
MDA-MB-435 melanoma = conditions: 10 µM unless noted
SW-620 colon = conditions: 10 µM unless noted
MCF7 breast = conditions: 10 µM unless noted
KM12 colon = conditions: 10 µM unless noted

| Compound | growth (786-0 renal) | growth (DU-145 prostate) | growth (MDA-MB-231 breast) | growth (SF-268 CNS) | growth (SF-539 CNS) | growth (UACC-257 melanoma) | growth (HCT-15 colon) | growth (SNB-19 CNS) | growth (PC-3 prostate) | growth (UACC-62 melanoma) | growth (LOX IMVI melanoma) | growth (SK-MEL-28 melanoma) | growth (SN12C renal) | growth (MOLT-4 leukemia) | growth (OVCAR-8 ovarian) | growth (OVCAR-3 ovarian) | growth (MDA-MB-435 melanoma) | growth (SW-620 colon) | growth (MCF7 breast) | growth (KM12 colon) |
| --- | --- | --- | --- | --- | --- | --- | --- | --- | --- | --- | --- | --- | --- | --- | --- | --- | --- | --- | --- | --- |
| ClCCN(CCCl)c1ccc(/C=C\c2ccnc3ccccc23)cc1 | 84.2% | 90.6% | 92.2% | 94.9% | 92.5% | 47.1% | 75% | 88.8% | 55.5% | 59.2% | 80.3% | 98.1% | 75.7% | 69.8% | 79.8% | 84% | 76% | 77.2% | 61.5% | 83.1% |
| CC1(C)CC(=O)CC(C)(C)N1N=O | 109% | 107% | 109% | 106% | 94.3% | 104% | 98.1% | 107% |  | 104% | 97.1% | 109% | 106% | 101% | 102% | 101% | 112% |  | 97.9% | 99.1% |
| [Cl][Hg][n]1cnc2c(Cl)c(Cl)c(Cl)cc21 | 112% | 100% | 108% | 88% | 101% | 96.2% | 100% | 102% | 88.7% | 86.5% | 79.6% | 107% | 102% | 107% | 101% | 94.5% | 107% | 114% | 78.3% | 97.8% |
| C1CNC2CCCC2C1 (stereo not drawn) | 105% | 107% | 118% | 104% | 102% | 106% | 99.2% | 111% | 101% | 108% | 101% | 111% | 111% | 116% | 106% | 107% | 105% | 103% | 99.7% | 97% |
| C=CCC1(CC)C(=O)NC(=S)NC1=O | 108% | 103% | 109% | 101% | 98.3% | 105% | 99.9% | 97.1% | 96.8% | 101% | 97.2% | 116% | 93.4% | 93.2% | 100% | 105% | 103% | 101% | 103% | 101% |
| C#CC1(O)CCC2(C)C(CCC3C4CCC(=O)C4(C)CCC32)C1 (stereo not drawn) | 97.4% | 109% | 101% | 97.9% | 97.2% | 93.9% | 97.5% | 95% | 90.9% | 88.7% | 96.6% | 105% | 101% | 97.3% | 97.6% | 109% | 101% | 103% | 104% | 102% |
| O=S(=O)(O)c1ccc(-c2ccc([As](=O)(O)O)cc2)cc1 | 103% | 110% | 104% | 98.5% | 105% | 93.6% | 103% | 97.7% | 98% | 98% | 99.8% | 103% | 104% | 101% | 93.8% | 107% | 103% | 103% | 103% | 105% |
| O=[N+]([O-])c1cc([N+](=O)[O-])c(Cl)c(Cl)c1Cl | 12.2% | -27.2% (active) | 22.3% |  | 11.6% | 20.4% | -49.1% (active) | 73.5% | 57.1% | 14.6% | -62.6% (active) | 65.9% | 19.4% | 2.06% (active) | -41.1% (active) | -99% (active) | 19.3% |  | 2.17% (active) | 37.4% |
| CN(Cc1cccnc1)N=O | 107% | 108% | 103% | 95.5% | 96.8% | 95.7% | 100% | 99.9% | 95.9% | 98.3% | 93.5% | 108% | 102% | 102% | 98.6% | 101% | 103% | 98.2% | 95.9% | 102% |
| Nc1cccc2c1Oc1ccccc1O2 | 99.2% | 120% | 93.1% | 176% | 112% | 102% | 102% | 114% | 84.9% | 88.1% | 93.1% | 124% | 106% | 103% | 104% | 103% | 105% | 107% | 137% | 114% |
| CC1(C)N=C(N)N=C(N)N1c1ccc(CCCCc2ccc(S(=O)(=O)F)cc2)cc1 | 25.1% | 31.8% | 46.7% | 30% | 28.6% | 39.1% | 36.8% | 42% | 12.5% | 19.8% | 15.2% | 47.7% | 26.8% | 25.3% | 24.3% | 33.2% | 18.9% | 19.4% | 2.82% (active) | 17.1% |
| CCC(CC)(c1ccccc1)C(OC(N)=O)c1ccccc1 (stereo not drawn) | 82.9% | 98.4% | 94.7% | 93.9% | 103% | 85.8% | 80% | 88.1% | 72.3% |  | 77.8% | 85.4% | 81.8% | 80.2% | 92.5% | 89% | 50.6% | 81% | 81.9% | 83.8% |
| CC(=O)[O][Hg][c]1ccccc1 | -96.4% (active) | -97.9% (active) | -54.8% (active) | -86.4% (active) | -53.6% (active) |  | -65.5% (active) | -26.6% (active) | -57.8% (active) | -69% (active) | -88.2% (active) | -88.4% (active) | -90.5% (active) | -10.9% (active) |  | -93.3% (active) | -89.2% (active) | -92.9% (active) | -75.2% (active) | -95.3% (active) |
| CC12CCC(=O)C=C1C(O)CC1C2CCC2(C)C(O)CCC12 (stereo not drawn) | 115% | 102% | 114% | 98% | 98.7% | 95% | 106% | 101% | 95% | 99.5% | 97.2% | 115% | 105% | 96.5% | 105% | 103% | 112% | 109% | 97.1% | 98.8% |
| CCC1([N+](=O)[O-])COP(=O)(NCc2cccnc2)OC1 (stereo not drawn) | 96.4% | 103% | 111% | 106% | 106% | 113% | 104% | 108% | 106% | 105% | 102% | 113% | 114% | 111% | 108% | 113% | 117% | 105% | 115% | 103% |
| CCC(/C=C(C)/C=C/C(=O)c1c(O)c(-c2ccc(O)cc2)c[nH]c1=O)CO (stereo not drawn) | 87.6% | 9.29% (active) | 111% | 45.1% | 77.4% | 92.4% | 91.6% | 90.6% | 27.7% | 99.8% | 87.2% | 105% | 91.7% | 31.5% | 92.4% | 41.8% | 80.9% | 100% | 88.7% | 47% |
| CCOc1ccc(C(O)CN(C)Cc2ccccc2)cc1Cl (stereo not drawn) | 100% | 103% | 93.6% | 95.5% | 108% | 108% | 106% | 100% | 89.3% | 96.4% | 98.6% | 98.5% | 102% | 96.3% | 105% | 99.7% | 103% | 98.5% | 98.6% | 100% |
